Experimental findings from PubChem BioAssay AID1611 (NINDS Approved Drug Screening Program, 2009) are described below.

The nature of this test: inducers of human heat shock response, cell-based, HSE luciferase (AID 1611). Particulars: human cells, HSE-luciferase heat shock reporter; stronger effect = higher value.
In the case of `CCCOc1ccc2nc(NC(=O)OC)[nH]c2c1`, the fold change amounted to 1.26.

As for `CCN(CC)CCCC(C)Nc1c2ccc(Cl)cc2nc2ccc(OC)cc12` (stereo not drawn), the fold change is 0.97.

Regarding `CCN(CC)CCOC(=O)c1ccc(N)cc1`, the fold change was 0.94.

Take `CCCCCCCCCCCCCCCC(=O)OC/C=C(C)/C=C/C=C(C)/C=C/C1=C(C)CCCC1(C)C`: the fold change was found to be 1.08.

Consider `CO/N=C(/C(=O)NC1C(=O)N2C(C(=O)O)=C(COC(N)=O)CSC12)c1ccco1` (stereo not drawn), for which the fold change came to 1.

Turning to `O=C1OCCN1/N=C/c1ccc([N+](=O)[O-])o1`, the fold change was 1.79.

With `CCN(CC)C(=O)c1cccc(C)c1`, the fold change is 0.91.

Turning to `CN(C)C(=O)Oc1cccc([N+](C)(C)C)c1`, the fold change is 1.23.

On to `Nc1ccc(S(=O)(=O)Nc2ccnn2-c2ccccc2)cc1`, for which the fold change was 0.94.

For the compound `Cc1ncc([N+](=O)[O-])n1CCO`, the fold change came out at 1.2.

On to `O=C1C[C@@H](c2ccc(O)cc2)Oc2cc(O)cc(O)c21`, for which the fold change is 0.8.

Turning to `CCCCc1oc2ccccc2c1C(=O)c1cc(I)c(OCCN(CC)CC)c(I)c1`, the fold change amounted to 0.84.

Consider `c1ccc2[nH]c(-c3cscn3)nc2c1`, for which the fold change is 0.81.

For `CCCCNc1cc(C(=O)O)cc(S(N)(=O)=O)c1Oc1ccccc1`, the fold change turned out to be 1.03.

For the compound `O=C(O)c1cccnc1Nc1cccc(C(F)(F)F)c1`, the fold change was determined as 1.08.

In the case of `Cc1cccc(Nc2ccccc2C(=O)O)c1C`, the fold change came out at 1.2.

As to `N[C@@H]1[C@@H](O)[C@H](O)[C@@H](CO)O[C@H]1O`, the fold change turned out to be 1.15.

Regarding `COc1ccccc1OCC(O)CO` (stereo not drawn), the fold change amounted to 1.
